# Results filed as inconclusive are left out. The source made the active and inactive calls. The calls were made as follows: active = hit-call score of the fitted dose curve at least 0.9, where 1 is the maximum; inconclusive = response in the unintended direction; inactive = score below 0.9.
# Target: Nucleoli Translocation, AR (gene 367) (UniProt P10275)
# Assay: UPITT_HCI_U2OS_AR_TIF2_Nucleoli_Agonist: University of Pittsburgh U2OS Androgen Receptor-Transcriptional Intermediary Factor 2 (AR-TIF2) Agonism High Content Imaging Assay for Nucleoli Translocation (AID 2283998)
# Source text: UPITT_AR_TIF2_PPIB is a cell-based, high-content imaging assay that uses U2OS, a human osteosarcoma cell line, expressing a human androgen receptor fused to red fluorescent protein and the coactivator TIF2 fused to green fluorescent protein. UPITT_HCI_U2OS_AR_TIF2_Nucleoli_Agonist is one of four assay components measured from the UPITT_AR_TIF2_PPIB assay. It is designed to make measurements of red fluorescence localized in the nucleolar region of the cell nucleus as detected with high-content fluorescent imaging.Data from the assay component UPITT_HCI_U2OS_AR_TIF2_Nucleoli_Agonist was analyzed into 1 assay endpoint. This assay endpoint, UPITT_HCI_U2OS_AR_TIF2_Nucleoli_Agonist, was analyzed in the positive analysis fitting direction relative to DMSO as the baseline of activity. Using a type of binding reporter, measures of receptor for gain-of-signal activity can be used to understand the binding at the pathway-level as it relates to the gene AR.
# Daughter plates containing 2 uL of 10 mM compounds in DMSO were prepared and replicated from the 384-well Library of Pharmacologically Active Compounds (LOPAC) master plates using the Bravo outfitted with a 384-well transfer head. Aluminum adhesive plate seals were applied with an Abgene Seal-IT 100 (Rochester, NY) plate sealer, and the plates were stored at -20 C in a Matrical MatriMinistore (Spokane, WA) automated compound storage and retrieval system. For screening, LOPAC daughter plates were withdrawn from -20C storage, thawed to ambient temperature, centrifuged 1-2 min at 50 g, and the plate seals were removed before the transfer of 98 uL of serum-free tissue culture medium (SFM) into wells using the BioTek Microflo liquid handler (BioTek, Winooski, VT) to generate a 200 uM intermediate stock concentration of library compounds (2.0% DMSO). The diluted compounds were mixed by repeated aspiration and dispensation using a 384-well P30 dispensing head on the Evolution P3 (EP3) liquid handling platform (PerkinElmer, Waltham, MA) and then 5 uL of diluted compounds was transferred to the wells of assay plates. In the LOPAC screen, compounds were individually tested at a final concentration of 20 uM (0.2% DMSO). After the diluted compounds had been transferred from the daughter plates to the primary HCS assay plates, aluminum adhesive plate seals were applied and the diluted daughter plates were stored frozen at -20C. To confirm active compounds identified in the primary screen, we withdrew the LOPAC daughter plates containing the 200 uM intermediate concentration of library compounds (2.0% DMSO) from -20C storage, thawed them to ambient temperature, centrifuged them for 1-2 min at 50 g, and removed the plate seals. A work list was generated to direct the Multiprobe Janus liquid handling platform (PerkinElmer) to cherry pick 75 uL from the wells of the diluted daughter plates that were flagged active in the primary screen and to reformat these into a 384-well plate hit confirmation daughter plate. Five microliters of primary HCS active compounds was then transferred into triplicate wells of assay plates using a 384-well P30 dispensing head on the Evolution P3 (EP3) liquid handling platform (PerkinElmer). […] Daughter plates containing 2 uL of the serially diluted compounds in DMSO were prepared and replicated from the 384-well serial dilution master plates using the Bravo outfitted with a 384-well transfer head. Aluminum adhesive plate seals were applied and plates were stored at -20C. For testing in the bioassays, daughter plates were withdrawn from -20C storage, thawed to ambient temperature, centrifuged for 1-2 min at 50 g, and the plate seals were removed before the transfer of 38 uL of SFM into wells using the BioTek Microflo liquid handler (BioTek) to generate an intermediate stock concentration of library compounds ranging from 1.95 to 500 uM (5.0% DMSO). […]
# Sequence of Nucleoli Translocation, AR (gene 367) (P10275 whole entry, looked up): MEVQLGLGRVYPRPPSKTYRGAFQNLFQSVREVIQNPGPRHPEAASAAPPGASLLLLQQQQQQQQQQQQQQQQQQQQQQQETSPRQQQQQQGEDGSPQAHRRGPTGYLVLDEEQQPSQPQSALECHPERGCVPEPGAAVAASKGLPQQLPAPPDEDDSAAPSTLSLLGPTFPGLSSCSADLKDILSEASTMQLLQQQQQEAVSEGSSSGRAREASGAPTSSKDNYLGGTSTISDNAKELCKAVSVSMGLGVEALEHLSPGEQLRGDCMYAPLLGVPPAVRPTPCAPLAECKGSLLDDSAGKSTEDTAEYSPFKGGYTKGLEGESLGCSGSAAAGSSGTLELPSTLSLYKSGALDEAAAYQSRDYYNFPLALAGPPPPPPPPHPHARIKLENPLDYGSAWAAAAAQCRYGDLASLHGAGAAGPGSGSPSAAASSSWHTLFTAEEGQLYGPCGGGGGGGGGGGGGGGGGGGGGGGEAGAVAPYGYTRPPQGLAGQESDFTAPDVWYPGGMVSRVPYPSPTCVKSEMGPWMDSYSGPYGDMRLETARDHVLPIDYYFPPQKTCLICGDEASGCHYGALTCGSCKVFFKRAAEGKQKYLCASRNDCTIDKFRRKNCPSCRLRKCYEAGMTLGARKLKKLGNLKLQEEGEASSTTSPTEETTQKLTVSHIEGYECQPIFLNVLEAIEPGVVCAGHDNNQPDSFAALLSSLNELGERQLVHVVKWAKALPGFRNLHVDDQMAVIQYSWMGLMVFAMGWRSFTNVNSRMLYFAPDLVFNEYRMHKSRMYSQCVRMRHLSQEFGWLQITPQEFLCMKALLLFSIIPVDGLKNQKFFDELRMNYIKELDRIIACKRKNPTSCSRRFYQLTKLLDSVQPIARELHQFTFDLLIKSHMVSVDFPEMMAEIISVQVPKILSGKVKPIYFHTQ
SMILES,outcome,AC50
O=P(OCC(Br)CBr)(OCC(Br)CBr)OCC(Br)CBr (configuration not stated),inactive,–
ClC(Cl)=C(c1ccc(Cl)cc1)c1ccccc1Cl,inactive,–
ClC1=C(Cl)C2(Cl)C3C(Cl)C(Cl)CC3C1(Cl)C2(Cl)Cl (configuration not stated),inactive,–
CCCCC(CC)COP(=O)(Oc1ccccc1)Oc1ccccc1 (configuration not stated),inactive,–
CCN(CC)c1ccccc1,inactive,–
[N-]=[N+]=[N-],inactive,–
CC1(C)CN=C(NN=C(/C=C/c2ccc(C(F)(F)F)cc2)/C=C/c2ccc(C(F)(F)F)cc2)NC1,inactive,–
CCCCCCCc1ccc(O)cc1,–,19.2 µM (active)
CCCCN(CC)C(=O)SCCC,inactive,–
CC(C)(C)N(NC(=O)c1ccc(Cl)cc1)C(=O)c1ccccc1,inactive,–
CO/N=C(/C(=O)OC)c1ccccc1COc1ccccc1C,inactive,–
CCNc1nc(Cl)nc(NC(C)(C)C)n1,inactive,–
